The results in this text go back to PubChem BioAssay (NCI).

Test [1] can be described thus: NCI Yeast Anticancer Drug Screen. Data for the rad50 strain (AID 155).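 Note: 0% = growth of vehicle-only cultures of the same strain.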 The settings on record: S. cerevisiae rad50 strain growth inhibition; at 50.0 µM; active compounds read high. Summed up: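 Readout: growth inhibition relative to vehicle-treated cultures. Compound exposure was carried out in a genetically defined yeast strain deficient in DNA damage repair.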
Test [2] in a line: NCI Yeast Anticancer Drug Screen. Data for the mec2-1 strain (AID 157). The note with it: S. cerevisiae mec2-1 strain, at 50.0 µM, active compounds read high. The method, boiled down: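 Strain: mec2-1 (DNA repair/cell cycle alteration). Compound exposure, then growth measured; inhibition expressed relative to vehicle.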
Test [3] is described as follows: NCI Yeast Anticancer Drug Screen. Data for the sgs1 mgt1 strain (AID 161).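 Note: 0% = growth of cultures given vehicle only.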 The note with it: S. cerevisiae sgs1 mgt1 strain, at 50.0 µM, active compounds read high. The method, boiled down:
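Read-out: growth inhibition vs vehicle controls. Cells: mutant yeast strain deficient in DNA damage repair.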

Test [4] can be described thus: NCI Yeast Anticancer Drug Screen. Data for the cln2 rad14 strain (AID 165).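 Note: 0% = growth equal to vehicle treated cultures.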 The note with it: S. cerevisiae cln2 rad14 strain, at 50.0 µM, active compounds read high. The method, boiled down: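 Compounds are applied to the cln2 rad14 yeast strain, and growth is then compared with that of vehicle-treated cultures to give inhibition.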
The nature of test [5]: NCI Yeast Anticancer Drug Screen. Data for the bub3 strain (AID 167). The settings on record: S. cerevisiae bub3 mutant strain, at 50.0 µM, active compounds read high. The method, boiled down:
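Readout: yeast growth inhibition, expressed relative to vehicle-only wells. The test organism is a mutant strain from a panel with lesions in DNA repair or checkpoint genes.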

The nature of test [6]: NCI Yeast Anticancer Drug Screen. Data for the mlh1 rad18 strain (AID 175). The note with it: S. cerevisiae mlh1 rad18 strain growth inhibition; at 50.0 µM; active compounds read high. The method, boiled down: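 Read-out is yeast growth inhibition, calculated against vehicle-only controls. The compound was applied to a strain engineered with DNA damage repair alterations.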

The structures appear in SMILES notation. About 79,000 compounds went through this panel and 15% of them were active in at least one assay; those are over-represented in the sample as a whole. A number with no mark means an inactive call. Active and inactive are the calls of the source. Cut-off read from the data, not from the text of the source: active = growth inhibition above about 70%; inactive = the rest.

For `CC(C)(C)[Si](C)(C)OC1CCOC1(O)c1ccccn1` (centres undefined), the growth inhibition in test [1] was 5.75%; in test [2], 0.65%; in test [3], 29.6%; in test [4] it was 37.1%; in test [5] it was 35.8%; in test [6] it was -8.2%.
`COC(=O)C1CCC(=O)N1CN(C(C)=O)c1ccccc1` (centres undefined): the growth inhibition in test [1] was 10.1%; in test [2], 8.6%; in test [3] it was -14.1%; in test [4] it was 9%; in test [5], -5.8%; in test [6], -30.6%.
Regarding `O=C1C2C(C(=O)N1c1ccccc1)C1([N+](=O)[O-])C=C3c4ccccc4N(C(=O)c4ccccc4)C32C2C(=O)N(c3ccccc3)C(=O)C21` (centres undefined), the growth inhibition in test [1] is -24.9%; in test [2], 12.8%; in test [3], -15.4%; in test [4], 36.3%; in test [5] it was -6.35%; in test [6] it was -4.9%.
`COc1ccc(C(=O)CC(=O)C2CCCCC2=O)cc1` (centres undefined): the growth inhibition in test [1] was -12.5%; in test [2], -12.3%; in test [3], -3.4%; in test [4], -19.8%; in test [5] it was 19.3%; in test [6], -9.05%.
As for `CCCCC(O)(CCCC)C(C)(C)C`, the growth inhibition is 3.7% in test [1]; 4.05% in test [2]; 0.6% in test [3]; -30.9% in test [4]; -0.2% in test [5]; 9.3% in test [6].
Consider `CS(=O)(=O)c1ccc(C=O)cc1`, for which the growth inhibition is 12.8% in test [1]; 6% in test [2]; 2.25% in test [3]; -3.8% in test [4]; -1.4% in test [5]; 8.3% in test [6].
As to `c1cc(C[S+]2CCCC2)ccc1C[S+]1CCCC1`, the growth inhibition in test [1] is -17.9%; in test [2], -30.9%; in test [3], -32%; in test [4], -21.1%; in test [5], -12.4%; in test [6] it was -22.3%.
Turning to `C/C=C(\C)C(=O)OC1CC(OC(=O)/C(C)=C/C)C2(C)C3C(=O)C=C(C)C2C3C1(C)C` (centres undefined), the growth inhibition in test [1] is 18.8%; in test [2], 5.85%; in test [3], 34.6%; in test [4], 25.6%; in test [5], 3.05%; in test [6], 6.8%.
For the molecule `CN(C)Cc1cc(C(=O)O)ccc1O`, the growth inhibition in test [1] was 10.1%; in test [2], 13.1%; in test [3], 9.45%; in test [4] it was -29%; in test [5], 2.85%; in test [6], -0.75%.
In the case of `CCCCCCCCCCCCCCCC(=O)NOCc1cscn1`, the growth inhibition is -0.8% in test [1]; -29.1% in test [2]; -3.25% in test [3]; -22.1% in test [4]; -12.8% in test [5]; 6.1% in test [6].
In the case of `CC1(C)OCC(C2OC3OC(C)(C)OC3C2OP(=O)(N2CC2)N2CC2)O1` (centres undefined), the growth inhibition in test [1] is -16.1%; in test [2] it was -31.4%; in test [3], -38.9%; in test [4], -49.2%; in test [5], -70.8%; in test [6], -73.4%.
Take `OC1CCC(C2C3CCCCC3C3CCCCC3C2C2CCC(O)CC2)CC1` (centres undefined): the growth inhibition was 94.7% (active) in test [1]; 98.5% (active) in test [2]; 92.5% (active) in test [3]; 97.9% (active) in test [4]; 97.2% (active) in test [5]; 96.8% (active) in test [6].
On to `C=C1OC(C2CCCCC2)=C(C(=O)OCC)C1C` (centres undefined), for which the growth inhibition in test [1] is -9.6%; in test [2], -17.2%; in test [3], -39%; in test [4] it was -21.1%; in test [5], 1.9%; in test [6], -9.45%.
For `COc1ccc([N+](=O)[O-])c2c(NCCC[N+](C)(C)[O-])c3ccccc3nc12`, the growth inhibition in test [1] is 24.9%; in test [2] it was -13.3%; in test [3], 3.05%; in test [4] it was -46.8%; in test [5] it was -19.2%; in test [6], 19.7%.
On to `CC[N+](C)(CC)CCOC(=O)C(c1ccccc1)C(O)C1CCCC1` (centres undefined), for which the growth inhibition was -6.85% in test [1]; 3.45% in test [2]; -0.2% in test [3]; -6.2% in test [4]; 20.9% in test [5]; -8.15% in test [6].
As for `Cc1cc(N(CCC#N)CCC#N)ccc1N=Nc1ccc(C(=O)O)cc1`, the growth inhibition was -30.9% in test [1]; -34.6% in test [2]; -13.7% in test [3]; -1.15% in test [4]; -2.9% in test [5]; -25% in test [6].
As to `O=c1c2cnc3cc(Cl)ccc3c2[nH]n1-c1ccc(Cl)cc1`, the growth inhibition in test [1] is -1.3%; in test [2] it was 0.45%; in test [3] it was 1.85%; in test [4] it was -2.55%; in test [5], 2.75%; in test [6] it was 2.9%.
`O=C(/C=N/O)Nc1ccccc1I`: the growth inhibition in test [1] is 3.95%; in test [2], -9.95%; in test [3] it was 20.4%; in test [4], 16.6%; in test [5], 18.1%; in test [6], -3.5%.
In the case of `Cn1c(=O)c2[nH]c(SCC(=O)O)nc2n(C)c1=O`, the growth inhibition in test [1] was 7.45%; in test [2], 0.95%; in test [3], 3.35%; in test [4], -21.4%; in test [5], 7.6%; in test [6], -3.65%.
